The text below walks through data of publication PMC8384837, “Expanding the binding specificity for RNA recognition by a PUF domain”.

What all share (test): yeast three-hybrid, YBZ-1, SC-Leu-His + 0.5 mM 3-AT, 4 days
Holding throughout (settings): tags: N-Gal4 AD-HA kept; label: inside an RPR1-promoter hybrid RNA with tandem MS2 sites; ssRNA

Test [1] has as its target PUM1 PUF domain R5-FRW (Homo sapiens, UniProt Q14671 828-1176, C1007F;Q1011W). The essentials: (§1)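 The interaction score is the log change in how often each variant appears, from input to selection. Frequencies came from PCR-amplified, Illumina-sequenced repeat regions of Pumilio-1 PUF domain libraries grown in strain YBZ-1 (LexA–MS2 coat fusion, HIS3 reporter) alongside matching RNA elements. Input plates were SC-Leu and selection plates were SC-Leu-His + 0.5 mM 3-AT, each for four days, and the log2 calculation used a pseudocount of 1 where a variant was absent.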

In test [2] the target is PUM1 PUF domain R4-DRC (Homo sapiens, UniProt Q14671 828-1176, N971D;H972R;Q975C). The essentials:
as §1

Test [3] has as its target T1, PUM1 PUF domain R6-VFI (Homo sapiens, UniProt Q14671 828-1176, N1043V;Y1044F;Q1047I).
T1 sequence: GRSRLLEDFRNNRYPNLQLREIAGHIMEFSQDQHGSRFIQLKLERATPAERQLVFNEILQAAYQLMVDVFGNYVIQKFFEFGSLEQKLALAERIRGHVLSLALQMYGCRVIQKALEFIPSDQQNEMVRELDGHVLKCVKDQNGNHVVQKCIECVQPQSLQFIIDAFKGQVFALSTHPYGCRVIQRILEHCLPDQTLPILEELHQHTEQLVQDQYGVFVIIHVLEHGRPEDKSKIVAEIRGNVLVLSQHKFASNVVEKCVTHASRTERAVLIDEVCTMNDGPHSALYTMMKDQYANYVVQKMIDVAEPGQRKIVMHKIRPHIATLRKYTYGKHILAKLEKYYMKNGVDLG
The essentials:
as §1

In test [4] the target is PUM1 PUF domain R4-WAA (Homo sapiens, UniProt Q14671 828-1176, N971W;H972A;Q975A). The essentials: as §1
Test [5] deals with PUM1 PUF domain R5-FHK (Homo sapiens, UniProt Q14671 828-1176, C1007F;R1008H;Q1011K). The essentials: as §1
Test [6] concerns the target PUM1 PUF domain R5-KHH (Homo sapiens, UniProt Q14671 828-1176, C1007K;R1008H;Q1011H). The essentials:
as §1

Test [7] concerns the target PUM1 PUF domain R3-LSC (Homo sapiens, UniProt Q14671 828-1176, C935L;R936S;Q939C). A digest of the protocol:
as §1

Test [8] has as its target PUM1 PUF domain R3-MSR (Homo sapiens, UniProt Q14671 828-1176, C935M;R936S;Q939R). A digest of the protocol: as §1
Test [9] concerns the target PUM1 PUF domain R4-MHW (Homo sapiens, UniProt Q14671 828-1176, N971M;Q975W). The essentials:
as §1

For test [10], the target named is PUM1 PUF domain R7-RGF (Homo sapiens, UniProt Q14671 828-1176, S1079R;N1080G;E1083F). A digest of the protocol:
as §1

As to “GGCUAGAACUAGUGGAUCCCCCGGCGCCCGGCGGCUCGAGCCCGGGUAAGUGUAAAUAGUCUGCAUGCCGCCGGGCGCCAUGCCUGCAGGUCGACUCUAGAAAACAUG”, the binding signal in test [1] is 1.07 log2 enrichment (interaction score); in [2], 5.15 log2 enrichment (interaction score); in test [3], 3.71 log2 enrichment (interaction score); in test [4], 1.39 log2 enrichment (interaction score).

Take “GGCUAGAACUAGUGGAUCCCCCGGCGCCCGGCGGCUCGAGCCCGGGUAAGUGUGAAUAGUCUGCAUGCCGCCGGGCGCCAUGCCUGCAGGUCGACUCUAGAAAACAUG”: the binding signal in test [5] is 3.51 log2 enrichment (interaction score); in [6] it was 2.08 log2 enrichment (interaction score).

For “GGCUAGAACUAGUGGAUCCCCCGGCGCCCGGCGGCUCGAGCCCGGGUAAGUGUAAUUAGUCUGCAUGCCGCCGGGCGCCAUGCCUGCAGGUCGACUCUAGAAAACAUG”, the figures for the binding signal in test [7] and in [8] were 2.84 log2 enrichment (interaction score) and 2.82 log2 enrichment (interaction score), respectively.

For “GGCUAGAACUAGUGGAUCCCCCGGCGCCCGGCGGCUCGAGCCCGGGUAAGUGUAAGUAGUCUGCAUGCCGCCGGGCGCCAUGCCUGCAGGUCGACUCUAGAAAACAUG”, in test [8], the binding signal was 3.44 log2 enrichment (interaction score).

Regarding “GGCUAGAACUAGUGGAUCCCCCGGCGCCCGGCGGCUCGAGCCCGGGUAAGUGUUAAUAGUCUGCAUGCCGCCGGGCGCCAUGCCUGCAGGUCGACUCUAGAAAACAUG”, the binding signal is 3.35 log2 enrichment (interaction score) in test [1] and 4.76 log2 enrichment (interaction score) in test [5].

Regarding “GGCUAGAACUAGUGGAUCCCCCGGCGCCCGGCGGCUCGAGCCCGGGUAAGUGUAUAUAGUCUGCAUGCCGCCGGGCGCCAUGCCUGCAGGUCGACUCUAGAAAACAUG”, the figures for the binding signal in [9] and in [4] were 3.93 log2 enrichment (interaction score) and 4.4 log2 enrichment (interaction score), respectively.

Take “GGCUAGAACUAGUGGAUCCCCCGGCGCCCGGCGGCUCGAGCCCGGGUAAGUUUAAAUAGUCUGCAUGCCGCCGGGCGCCAUGCCUGCAGGUCGACUCUAGAAAACAUG”: the binding signal in test [10] was 3.87 log2 enrichment (interaction score).

Take “GGCUAGAACUAGUGGAUCCCCCGGCGCCCGGCGGCUCGAGCCCGGGUAAGUGUCAAUAGUCUGCAUGCCGCCGGGCGCCAUGCCUGCAGGUCGACUCUAGAAAACAUG”: the binding signal in [1] was 3.47 log2 enrichment (interaction score).
